High-throughput results from PubChem.
KB-3-1 tox: KB-3-1 parental cell cytotoxicity; KB-3-1 viability, CellTiter-Glo ATP luminescence, 72 h; Potency, µM (highest dose often 46.1 µM), hits mostly cytotoxic; actives 1.4% (n = 400,000); AID 1347075; further: nearly all actives have a fitted effect of over 60% in size
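Screening of KB-3-1 cells (DMEM, 10% FBS, phenol-red free) ran from lowest to highest compound concentration; after 72 h at 37 °C viability was read luminescently and curves fitted.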
SW480 rereplic: DNA re-replication induction in SW480 cells; AID 624297; SW480 DNA re-replication, Hoechst DNA content imaging, 48 h; actives 1.8% (n = 340,000); Potency, µM (doses to about 46.1 µM), hits mostly activators; further: nearly all actives have a fitted effect of over 55% in size
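Readout is total intensity of Hoechst-stained nuclei, excited at 405 nm and collected at 500-530 nm. Compound treatment lasted 48 hr at 37 C in 5% CO2 before staining.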
MCF10A rereplic: inducers of DNA re-replication in MCF 10A breast cells | actives 2.9% (n = 350,000) | Potency, µM (series often up to 46.1 µM), hits mostly activators | MCF 10A DNA re-replication, Hoechst nuclear intensity, 48 h | AID 624296; further: nearly all actives have a fitted effect of over 50% in size
ELG1 repair inh: ELG1-dependent DNA repair inhibition. HEK293T ELG1-luciferase reporter, luminescence, 16 h; DNA damage induced by 5-fluorouridine. Potency, µM (doses to about 46.1 µM), actives largely listed as inhibitors. actives 2.3% (n = 330,000). AID 504467; further: nearly all actives have a fitted effect of over 55% in size
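Step one: seed 2,000 cells per well. Step two: pin-transfer compound or DMSO alongside 5-fluorouridine. Step three: incubate 16 hr, 37 °C, 5% CO2. Step four: add ONE-Glo, wait 30 min, read luminescence.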
KB-V1 cytotox: kills drug-selected multidrug resistant KB-V1 cells | KB-V1 MDR cells viability, CellTiter-Glo, 72 h | Potency, µM (doses to about 46.1 µM), usual class: cytotoxic | actives 3.4% (n = 400,000) | AID 1347076; further: nearly all actives have a fitted effect of over 60% in size
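Readout: CellTiter-Glo luminescence, 10 min after addition. Cells: KB-V1 MDR subline, 72 h at 37 degrees C with compound. Analysis: corrected, normalized data fitted to concentration-effect curves.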
Large screens that a line does not name were inactive. The list is not random: actives were taken first. Their share in the collection is about 8.1%. The call rests on the fitted dose curve; in most records, active means well fitted curve in the direction sought with a large enough effect; inconclusive means small, poorly fitted or top-dose-only effect, or another doubt; inactive means no such curve, though single readings can be large; an effect the other way counts as inactive or inconclusive.

CC12CC(=O)C3C(CCC4CC=CCC43C)C1CCC2=O (stereo not given)	none (no result: ELG1 repair inh)
O=C1CC(=O)N(c2ccccc2)C(=O)N1c1ccccc1	KB-3-1 tox 0.291µM
CCN(CC)C(=O)c1ccc(NC(=O)c2cccc(C(F)(F)F)c2)cc1	SW480 rereplic inconclusive
CC(C)N1CCN(Cc2cccc([N+](=O)[O-])c2)CC1	SW480 rereplic 1.84µM
CN1C(=O)/C(=C/C=C/c2ccco2)C(=O)NC1=S	SW480 rereplic inconclusive
O=C(COc1ccccc1F)N1CCN(Cc2cc(=O)n3nc(-c4ccccc4Cl)sc3n2)CC1	none (no result: SW480 rereplic, MCF10A rereplic, ELG1 repair inh)
O=C1NC(=O)N(Cc2ccccc2)C(=O)/C1=C\C=C\c1ccco1	MCF10A rereplic 11.6µM, ELG1 repair inh inconclusive, KB-V1 cytotox inconclusive
COc1ccc2c3c1OC1C(O)C=CC4[C@@H](C2)N(C)CC[C@]314 (stereo not given in full)	none
Cc1c(C(=O)N2CCC3(CC2)OCCO3)sc2ncnc(N3CCN(c4ccccn4)CC3)c12	ELG1 repair inh 3.66µM
O=C1NC(=O)N(CCc2ccc(F)cc2)C(=O)/C1=C\C=C\c1ccccc1	KB-3-1 tox 16.4µM, MCF10A rereplic 4.11µM, ELG1 repair inh inconclusive, KB-V1 cytotox 14.6µM
c1ccc2c(CCNC3CCCCC3)c[nH]c2c1	SW480 rereplic 20.6µM
C[C@]12CCC(=O)C[C@H]1CC[C@@H]1[C@@H]2CC[C@]2(C)[C@@H](O)CC[C@@H]12	none (no result: KB-3-1 tox, SW480 rereplic, MCF10A rereplic, KB-V1 cytotox)
CCCCCCCCn1sccc1=O	KB-3-1 tox inconclusive, SW480 rereplic 10.3µM, MCF10A rereplic 20.6µM, ELG1 repair inh inconclusive
O=c1c2ccccc2nc(-c2ccccc2)n1-c1ccccc1	KB-V1 cytotox inconclusive
O=C1NC(=O)C2(CCCc3ccc(N(CCCl)CCCl)cc32)N1 (stereo not given)	SW480 rereplic 16.4µM, MCF10A rereplic 18.4µM (no result: ELG1 repair inh)
COc1ccc(C2NCc3ccc4c(c3-n3cccc32)OCO4)cc1O (stereo not given)	KB-3-1 tox 1.3µM, SW480 rereplic 3.26µM, MCF10A rereplic 4.11µM, KB-V1 cytotox inconclusive
Clc1ccc(CN2CCNCC2)cc1	none
CCS(=O)(=O)N1CCCC(C(=O)N2CCC3(CC2)OCCO3)C1 (stereo not given)	ELG1 repair inh inconclusive
O=C(OCc1ccccc1)N1CCC2CC1c1cc(N3Cc4ccccc4-n4nncc4C3)ccc12 (stereo not given)	KB-3-1 tox inconclusive (no result: SW480 rereplic, MCF10A rereplic, ELG1 repair inh)
CCCCCSc1cc(OC)c(CCN)cc1OC	KB-3-1 tox 20.6µM, SW480 rereplic 16.4µM, MCF10A rereplic inconclusive, KB-V1 cytotox inconclusive
COc1cccc(C2C([N+](=O)[O-])=C(N)Oc3c2c(=O)oc2ccccc32)c1 (stereo not given)	none
CCN1CCN(Cc2cc(Br)ccc2O)CC1	none
Cc1ccc(-c2cc(C(F)F)n3ncc(C(=O)N4CCc5ccccc5C4)c3n2)cc1	SW480 rereplic 18.4µM, MCF10A rereplic inconclusive, KB-V1 cytotox inconclusive
COc1cc([N+](=O)[O-])cc([N+](=O)[O-])c1N	none (no result: SW480 rereplic, MCF10A rereplic, ELG1 repair inh)
O=Cc1cn(Cc2ccc(Br)cc2)c2ccccc12	KB-3-1 tox 10.3µM, KB-V1 cytotox inconclusive
Cc1csc(=N)n1Cc1ccccc1	none (no result: SW480 rereplic)
Clc1cccc(CNCCc2c[nH]c3ccccc23)c1	SW480 rereplic inconclusive, MCF10A rereplic inconclusive
Clc1cc(Cl)cc(NC2=NCCS2)c1	MCF10A rereplic inconclusive
Cn1c(O)c(/C=N/NC(=O)c2ccncc2)c(=O)n(C)c1=S	SW480 rereplic 8.2µM, MCF10A rereplic 9.2µM
COC(=O)C1=C(c2ccc(-c3ccccc3)c(F)c2)C[C@@H]2CC[C@H]1N2C(=O)N1CCCCC1	MCF10A rereplic inconclusive, KB-V1 cytotox inconclusive
COC(=O)C1=C(c2ccc(-c3ccccc3)c(F)c2)C[C@@H]2CC[C@H]1N2C(=O)N1CCCC1	KB-3-1 tox 18µM, KB-V1 cytotox inconclusive
Cc1cc(/C=C2\C(=O)NC(=O)N(c3ccc(Cl)cc3)C2=O)c(C)n1-c1sc2c(c1C#N)CCCC2	none
CC(=O)O[C@@H]1/C=C/[C@](C)(O)C[C@@H](C)C/C=C/[C@H]2[C@H](O)C(C)=C(C)[C@H]3[C@H](Cc4ccccc4)NC(=O)[C@@]123	KB-3-1 tox inconclusive, SW480 rereplic 18.4µM, MCF10A rereplic inconclusive (no result: ELG1 repair inh)
C[C@H]1CCC[C@H](O)CCCCCc2cc(O)cc(O)c2C(=O)O1	KB-3-1 tox inconclusive, SW480 rereplic inconclusive, MCF10A rereplic inconclusive, ELG1 repair inh 7.3µM, KB-V1 cytotox inconclusive
O=C(CN1CCCC1)c1ccccc1	none (no result: SW480 rereplic, MCF10A rereplic, ELG1 repair inh)
COC(=O)C1=C(c2ccc(OC)c(OC)c2)C[C@@H]2CC[C@H]1N2C(=O)NC1Cc2ccccc2C1	ELG1 repair inh inconclusive
CCOC(=O)C1=Nc2ccccc2/C1=C\c1c(O)n(C)c(=O)n(C)c1=O	SW480 rereplic inconclusive, MCF10A rereplic inconclusive, ELG1 repair inh 21µM
CCSc1nnc([C@@H](N)Cc2ccccc2)o1	ELG1 repair inh inconclusive
CCCSc1nc(O)c(CC)c(=O)n1C(C)CC (stereo not given)	none
COc1ccc(/C=N\NC(=O)c2cccc(F)c2)cc1COc1ccccc1	SW480 rereplic 1.46µM, MCF10A rereplic inconclusive, KB-V1 cytotox inconclusive (no result: ELG1 repair inh)
CC(=O)c1ccc2c(c1)C1C(Cl)C(Sc3ccccc3[N+](=O)[O-])CC1C(c1ccccc1)N2 (stereo not given)	ELG1 repair inh inconclusive, KB-V1 cytotox inconclusive
Cn1c(O)c(C=Nc2ccccc2-c2ccccc2)c(=O)n(C)c1=O	none
CC1(C)C(C(=O)N2CCN(c3ccc(Cl)cc3)CC2)C1(C)C	ELG1 repair inh inconclusive
NC1=C(Br)C(=O)c2ccccc2C1=O	KB-3-1 tox inconclusive, MCF10A rereplic inconclusive, ELG1 repair inh 23.1µM, KB-V1 cytotox 11.6µM
C/C(=N\Nc1ccccc1)c1c(O)[nH]c(=O)[nH]c1=O	KB-3-1 tox inconclusive, SW480 rereplic 20.6µM, MCF10A rereplic inconclusive, ELG1 repair inh 5.17µM
CCCNC(=O)c1c(N)n(Cc2ccc3c(c2)OCO3)c2nc3ccccc3nc12	SW480 rereplic 3.26µM, MCF10A rereplic 0.651µM, ELG1 repair inh inconclusive, KB-V1 cytotox inconclusive
CN1/C(=C\C=C2C(=O)NC(=O)NC2=O)C(C)(C)c2ccccc21	KB-3-1 tox 5.17µM, ELG1 repair inh inconclusive, KB-V1 cytotox inconclusive
